A selection: hits, their analogues and other compounds. The true share with any hit is near 19%.
TDP1 cell noCPT: qHTS for Inhibitors of human tyrosyl-DNA phosphodiesterase 1 (TDP1): qHTS in cells in absence of CPT; DT40 Tdp1-/- hTDP1 cells, no CPT, ATP luminescence, 48 h; Potency, µM (titrated, usually from 46.2 µM), usual class: inhibitors; 420,000 tested, 15% active; AID 686978, 2013; also: nearly all actives have a fitted effect of over 55% in size
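Chicken DT40 Tdp1-/- cells complemented with human TDP1, screened without camptothecin (DMSO vehicle only), 400 cells/well. Compounds pin-transferred, cells incubated at 37 °C for at least 48 hr. Growth read as ATP-dependent luminescence (CellTiter-Glo, 30 min at RT).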
HT1080 IDH1KD tx: qHTS for induction of synthetic lethality in tumor cells producing 2HG: qHTS for the HT-1080-IDH1KD cell line; HT-1080 IDH1 knockdown viability, ATP luminescence, 48 h; Potency, µM (series often up to 46.1 µM), usual class: cytotoxic; 360,000 tested, 2% active
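Cytotoxicity counter-line: IDH1KD HT-1080, 48 h, CellTiter-Glo. Curves classed by r2, magnitude and activity.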
HT1080NT lethal: qHTS for induction of synthetic lethality in tumor cells producing 2HG: qHTS for the HT-1080-NT fibrosarcoma cell line | HT-1080-NT fibrosarcoma viability, CellTiter-Glo ATP luminescence, 48 h | Potency, µM (top dose mostly 46.1 µM), most hits filed as cytotoxic | 360,000 tested, 1.6% active;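 also: NT is the 2HG producing partner of a matched IDH1 knockdown line; nearly all actives have a fitted effect of over 55% in size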
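A 48-hour cytotoxicity screen used HT-1080-NT cells plated 2 hours before compound delivery. ATP-based CellTiter-Glo luminescence measured viability, normalized to DMSO and no-cell controls.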
DT40 TDP1 CPT: qHTS for Inhibitors of human tyrosyl-DNA phosphodiesterase 1 (TDP1): qHTS in cells in presence of CPT; chicken DT40 Tdp1-/-;hTDP1 cells + 20 nM CPT, ATP luminescence, 48 h; Potency, µM (series often up to 46.2 µM), hits mostly inhibitors; 420,000 tested, 12% active; also: nearly all actives have a fitted effect of over 55% in size
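Chicken DT40 Tdp1-/- cells complemented with human TDP1, 400 cells/well, exposed to compounds plus 20 nM camptothecin for at least 48 h at 37 C; viability read as ATP content by CellTiter-Glo luminescence.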
IL-1B inflam inh: qHTS for Inhibitors of Inflammasome Signaling: IL-1-beta AlphaLISA Primary Screen | THP-1 LPS/ATP IL-1B secretion, AlphaLISA, 16 h; stronger effect = lower value | activity change, % at 57.5 µM | 360,000 tested, 4.7% active | AID 743279, 2014; in the data active = activity change below about -50%; inconclusive = mostly about -30% to -49%
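THP-1 cells pretreated 1 hr with compounds (up to 57.5 uM final), then stimulated with LPS (250 ng/mL final) plus ATP (1.25 mM final); secreted IL-1B measured by AlphaLISA after 16 hr, decreased signal indicating inhibition.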
A number is an active result. Unless noted, calls follow the shape of the dose curve; as a rule, active = well fitted curve in the direction sought with a large enough effect; inconclusive = small, poorly fitted or top-dose-only effect, or another doubt; inactive = no such curve, though single readings can be large; an effect the other way counts as inactive or inconclusive.

For COc1ccc(CNC(=O)c2cnc3sc4cc(OC)ccc4n3c2=O)cc1 the results were TDP1 cell noCPT inactive and DT40 TDP1 CPT inactive.
`COc1ccc(C2C(=O)c3ccccc3C2=O)c(OC)c1` gave TDP1 cell noCPT inactive, HT1080 IDH1KD tx inactive, HT1080NT lethal inactive, DT40 TDP1 CPT inactive and IL-1B inflam inh inactive.
Screening CCOC(=O)C1CCCN(C(=O)c2cc(-c3ccccc3)nc3ccccc23)C1 (stereo not drawn) returned TDP1 cell noCPT inactive, HT1080 IDH1KD tx inactive, HT1080NT lethal inactive, DT40 TDP1 CPT inactive and IL-1B inflam inh inactive.
For Cc1cc(=O)[nH]c(N/N=C/c2ccccn2)n1 the results were TDP1 cell noCPT 4.6µM, HT1080 IDH1KD tx inconclusive, HT1080NT lethal inconclusive, DT40 TDP1 CPT 3.7µM and IL-1B inflam inh inactive.
Screening COc1cc(C2(c3ccc(O)c(OC)c3)C(=O)Nc3c(C)cc(Br)cc32)ccc1O returned TDP1 cell noCPT inactive, HT1080 IDH1KD tx inconclusive, HT1080NT lethal inconclusive, DT40 TDP1 CPT inactive and IL-1B inflam inh -102.
O=C(CSc1nc(C2CC2)nc2ccccc12)Nc1ccccc1N1CCOCC1 was read as TDP1 cell noCPT inconclusive, HT1080 IDH1KD tx inactive, HT1080NT lethal inactive, DT40 TDP1 CPT inconclusive and IL-1B inflam inh -76.
CCOC(=O)c1c(NC(=O)C[n+]2ccc(Cc3ccccc3)cc2)sc(C)c1C was read as TDP1 cell noCPT 6.5µM, HT1080 IDH1KD tx inconclusive, HT1080NT lethal inconclusive, DT40 TDP1 CPT 12µM and IL-1B inflam inh -74.
Screening Cc1ccc(NC(=O)Nc2nnc(-c3ccncc3)s2)cc1C returned TDP1 cell noCPT 13µM, HT1080 IDH1KD tx inactive, HT1080NT lethal inactive, DT40 TDP1 CPT 21µM and IL-1B inflam inh inactive.
`COc1cc(NC(=O)C2CCN(S(=O)(=O)c3ccc4c(c3)oc(=O)n4C)CC2)cc(OC)c1` gave TDP1 cell noCPT 21µM and DT40 TDP1 CPT inconclusive.
`C=CCNC(=O)c1cc(-c2ccccc2)sc1N` gave TDP1 cell noCPT inconclusive, HT1080 IDH1KD tx inactive, HT1080NT lethal inactive, DT40 TDP1 CPT inconclusive and IL-1B inflam inh inactive.
For NS(=O)(=O)c1ccc(N2CCOCC2)c(C(=O)NCc2ccc3c(c2)OCO3)c1 the results were TDP1 cell noCPT inconclusive, HT1080 IDH1KD tx inactive, HT1080NT lethal inactive, DT40 TDP1 CPT inconclusive and IL-1B inflam inh inactive.
`CCOC(=O)c1ccc(NC(=O)c2cccc(S(=O)(=O)N3CCN(C(C)=O)CC3)c2)cc1` gave TDP1 cell noCPT 13µM, HT1080 IDH1KD tx inactive, HT1080NT lethal inactive, DT40 TDP1 CPT inconclusive and IL-1B inflam inh inactive.
For CCCCC(=O)NC(NC(=S)N1CCCCCC1)C(Cl)(Cl)Cl (stereo not drawn) the results were TDP1 cell noCPT 13µM, HT1080 IDH1KD tx inactive, HT1080NT lethal inactive, DT40 TDP1 CPT 13µM and IL-1B inflam inh inactive.
c1ccc(Nc2nc(NCC3CCCO3)c3ccccc3n2)cc1 (stereo not drawn) was read as TDP1 cell noCPT 3.26µM, HT1080 IDH1KD tx 18.4µM, HT1080NT lethal 23.1µM, DT40 TDP1 CPT 3.66µM and IL-1B inflam inh -100.8.
For COc1cccc(OCc2nc3ccccc3n2Cc2ccccc2C)c1 the results were TDP1 cell noCPT 12µM and DT40 TDP1 CPT 21µM.
Screening CC1CN(CC(=O)Nc2nc(-c3ccc(Cl)cc3)cs2)CC(C)O1 (stereo not drawn) returned TDP1 cell noCPT 23µM, HT1080 IDH1KD tx inactive, HT1080NT lethal inactive, DT40 TDP1 CPT inconclusive and IL-1B inflam inh inconclusive.
Screening CCOC(=O)c1[nH]c2ccc(OC)cc2c1NC(=O)c1ccc(OC)c(OC)c1 returned TDP1 cell noCPT inconclusive, HT1080 IDH1KD tx inactive, HT1080NT lethal inactive, DT40 TDP1 CPT inactive and IL-1B inflam inh inactive.
Cc1ccc(NC(=O)CN2C(=O)C(c3ccccc3)=NC2(C)C)cc1C was read as TDP1 cell noCPT inactive and DT40 TDP1 CPT inactive.
O=C(Nc1nc(-c2cccnc2)cs1)c1ccc(S(=O)(=O)N2CCOCC2)cc1 was read as TDP1 cell noCPT inconclusive, HT1080 IDH1KD tx inactive, HT1080NT lethal inactive, DT40 TDP1 CPT inconclusive and IL-1B inflam inh inactive.
CN(C)CCC(=O)N1c2ccccc2Sc2ccc(Cl)cc21 was read as TDP1 cell noCPT inactive, HT1080 IDH1KD tx inconclusive, HT1080NT lethal inactive, DT40 TDP1 CPT inactive and IL-1B inflam inh -58.5.
For CCN(CC)CCn1c2c(c(SCC(=O)Nc3cc(OC)cc(OC)c3)nc1=O)CCC2 the results were TDP1 cell noCPT inactive, HT1080 IDH1KD tx inactive, HT1080NT lethal inactive, DT40 TDP1 CPT inactive and IL-1B inflam inh inactive.
Screening CC(=O)C1CCC2C3CC=C4CC(O)CC[C@@]4(C)C3CC[C@]12C (stereo partly drawn) returned TDP1 cell noCPT inactive and DT40 TDP1 CPT inactive.
For C[C@@H]1CN([C@@H](C)CO)C(=O)CCCn2nncc2CO[C@@H]1CN(C)C(=O)Nc1ccc(-c2cccs2)cc1 the results were TDP1 cell noCPT inconclusive, HT1080 IDH1KD tx inactive, HT1080NT lethal inactive, DT40 TDP1 CPT inactive and IL-1B inflam inh inactive.
For Cc1ccc(C(=O)Nc2cnc3sc(C)nn3c2=O)cc1 the results were TDP1 cell noCPT inconclusive, HT1080 IDH1KD tx inactive, HT1080NT lethal inactive, DT40 TDP1 CPT inactive and IL-1B inflam inh inactive.
Screening COc1ccc(COC(=O)c2cc(S(=O)(=O)N3CCCCC3)ccc2N2CCOCC2)cc1 returned TDP1 cell noCPT 16µM, HT1080 IDH1KD tx inactive, HT1080NT lethal inactive, DT40 TDP1 CPT 18µM and IL-1B inflam inh inactive.
Screening c1ccc(Cc2nn3c(COc4ccccc4)nnc3s2)cc1 returned TDP1 cell noCPT 18µM, HT1080 IDH1KD tx inactive, HT1080NT lethal inactive, DT40 TDP1 CPT inconclusive and IL-1B inflam inh inactive.
COc1cccc(Cn2c(=O)c(-c3cccs3)nc3cnc(OC)nc32)c1 was read as TDP1 cell noCPT inactive and DT40 TDP1 CPT inactive.
COc1ccccc1-c1c(C#N)c(N)nc2c1CCc1ccccc1-2 was read as TDP1 cell noCPT 6.5µM, HT1080 IDH1KD tx 16µM, HT1080NT lethal 15µM, DT40 TDP1 CPT 6.5µM and IL-1B inflam inh inactive.
`O=C(NCCN1CCC(n2c(=O)[nH]c3ccccc32)CC1)c1cccs1` gave TDP1 cell noCPT inactive, HT1080 IDH1KD tx inactive, HT1080NT lethal inactive, DT40 TDP1 CPT inactive and IL-1B inflam inh inactive.

From PubChem
